Measured values published in the supplement of paper PMC6411743.
± gives the standard deviation of the averaged measurements. Of roughly 5,400 targets only a part is listed; those with the largest changes were picked by preference.

Compound: Nc1nc2c(ncn2[C@@H]2O[C@H](COP(=O)(O)OP(=O)(O)OP(=O)(O)O)[C@@H](O)[C@H]2O)c(=O)[nH]1 [guanosine triphosphate]
Test: NP40-soluble protein abundance relative to vehicle (solubility fold change) (ratio); higher = more soluble protein in presence of GTP
Procedure, shortened: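 Crude Jurkat lysate, prepared by Dounce homogenisation, was exposed to eight concentrations from 0.1 to 10 mM for 10 min at room temperature and then 3 min at 37 °C. Solubilisation used 0.8% NP40 with benzonase for 60 min at 4 °C, followed by ultracentrifugation and TMT labelling of the supernatant for LC-MS/MS. After vsn normalisation of intensities, each value is the fold change against the detergent-processed vehicle within each replicate, across three independent experiments.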

Chain of UniProt Q9H6E4 (Q9H6E4 whole entry): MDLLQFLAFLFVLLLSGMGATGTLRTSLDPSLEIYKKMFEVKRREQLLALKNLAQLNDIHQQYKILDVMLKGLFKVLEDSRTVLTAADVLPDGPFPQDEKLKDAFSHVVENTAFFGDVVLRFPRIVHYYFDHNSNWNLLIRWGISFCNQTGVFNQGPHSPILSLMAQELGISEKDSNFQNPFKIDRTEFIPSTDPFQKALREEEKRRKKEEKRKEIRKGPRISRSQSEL
Chain of UniProt Q92804 (Q92804 whole entry): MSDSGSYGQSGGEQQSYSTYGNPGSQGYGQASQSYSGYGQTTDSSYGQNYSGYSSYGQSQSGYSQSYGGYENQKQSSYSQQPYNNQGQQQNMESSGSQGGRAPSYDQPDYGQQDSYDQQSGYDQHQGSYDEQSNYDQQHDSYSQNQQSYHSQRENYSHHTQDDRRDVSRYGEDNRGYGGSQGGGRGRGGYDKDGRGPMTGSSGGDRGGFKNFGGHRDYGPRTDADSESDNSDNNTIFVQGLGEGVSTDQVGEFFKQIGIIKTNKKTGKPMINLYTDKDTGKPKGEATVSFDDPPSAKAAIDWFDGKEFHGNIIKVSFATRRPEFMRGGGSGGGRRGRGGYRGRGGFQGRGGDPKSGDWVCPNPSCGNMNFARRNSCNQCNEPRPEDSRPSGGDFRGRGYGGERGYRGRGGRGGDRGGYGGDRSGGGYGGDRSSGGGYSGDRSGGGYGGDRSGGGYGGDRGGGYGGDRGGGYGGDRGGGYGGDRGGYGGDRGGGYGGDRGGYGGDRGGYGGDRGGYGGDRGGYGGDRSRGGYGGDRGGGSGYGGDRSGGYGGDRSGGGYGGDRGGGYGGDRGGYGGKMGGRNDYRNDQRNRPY
Chain of UniProt Q9Y266 (Q9Y266 whole entry): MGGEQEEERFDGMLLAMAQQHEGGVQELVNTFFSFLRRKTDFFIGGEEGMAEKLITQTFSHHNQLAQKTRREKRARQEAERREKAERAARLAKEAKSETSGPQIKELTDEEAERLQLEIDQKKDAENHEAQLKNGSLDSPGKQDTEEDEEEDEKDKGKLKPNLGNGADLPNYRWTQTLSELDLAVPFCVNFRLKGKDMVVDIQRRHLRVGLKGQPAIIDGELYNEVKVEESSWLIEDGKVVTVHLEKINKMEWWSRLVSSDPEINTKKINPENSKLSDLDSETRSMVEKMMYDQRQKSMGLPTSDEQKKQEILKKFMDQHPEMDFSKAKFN
Chain of UniProt Q9BZM5 (Q9BZM5 whole entry): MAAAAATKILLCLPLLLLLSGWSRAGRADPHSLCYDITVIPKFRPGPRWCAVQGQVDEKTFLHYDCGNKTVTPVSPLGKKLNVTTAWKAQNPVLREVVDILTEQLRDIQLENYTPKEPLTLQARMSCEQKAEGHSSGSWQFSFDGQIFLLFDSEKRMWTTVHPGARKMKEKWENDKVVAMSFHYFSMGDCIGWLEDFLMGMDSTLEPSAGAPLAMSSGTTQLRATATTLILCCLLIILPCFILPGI
Chain of UniProt Q92900 (Q92900 whole entry): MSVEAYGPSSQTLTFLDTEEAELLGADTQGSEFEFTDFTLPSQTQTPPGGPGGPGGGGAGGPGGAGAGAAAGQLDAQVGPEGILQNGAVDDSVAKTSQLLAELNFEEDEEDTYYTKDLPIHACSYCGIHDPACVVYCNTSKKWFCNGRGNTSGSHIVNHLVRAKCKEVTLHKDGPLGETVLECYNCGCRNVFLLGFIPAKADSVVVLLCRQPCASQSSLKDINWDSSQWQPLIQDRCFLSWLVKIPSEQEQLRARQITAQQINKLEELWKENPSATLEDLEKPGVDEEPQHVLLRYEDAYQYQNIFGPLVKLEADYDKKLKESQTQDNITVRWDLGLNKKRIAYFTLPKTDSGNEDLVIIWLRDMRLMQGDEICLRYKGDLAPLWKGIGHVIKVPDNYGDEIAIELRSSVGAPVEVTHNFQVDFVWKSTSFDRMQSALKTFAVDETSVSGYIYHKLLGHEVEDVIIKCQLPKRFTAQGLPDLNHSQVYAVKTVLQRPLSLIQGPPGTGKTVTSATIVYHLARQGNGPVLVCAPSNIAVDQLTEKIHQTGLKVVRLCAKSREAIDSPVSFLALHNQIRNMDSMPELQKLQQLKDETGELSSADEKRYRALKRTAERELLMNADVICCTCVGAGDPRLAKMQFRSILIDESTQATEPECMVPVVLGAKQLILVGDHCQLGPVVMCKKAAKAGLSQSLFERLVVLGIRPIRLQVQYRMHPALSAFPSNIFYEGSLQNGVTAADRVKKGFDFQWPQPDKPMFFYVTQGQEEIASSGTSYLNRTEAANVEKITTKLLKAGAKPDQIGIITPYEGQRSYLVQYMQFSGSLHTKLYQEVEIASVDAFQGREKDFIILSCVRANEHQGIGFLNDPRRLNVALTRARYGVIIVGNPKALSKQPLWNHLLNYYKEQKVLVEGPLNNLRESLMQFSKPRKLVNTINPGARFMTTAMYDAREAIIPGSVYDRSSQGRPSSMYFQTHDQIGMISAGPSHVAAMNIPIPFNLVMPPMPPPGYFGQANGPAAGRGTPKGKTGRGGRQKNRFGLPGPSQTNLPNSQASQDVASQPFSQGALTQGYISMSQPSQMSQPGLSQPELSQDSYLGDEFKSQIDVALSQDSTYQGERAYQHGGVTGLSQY
Chain of UniProt Q9NVG8 (Q9NVG8 whole entry): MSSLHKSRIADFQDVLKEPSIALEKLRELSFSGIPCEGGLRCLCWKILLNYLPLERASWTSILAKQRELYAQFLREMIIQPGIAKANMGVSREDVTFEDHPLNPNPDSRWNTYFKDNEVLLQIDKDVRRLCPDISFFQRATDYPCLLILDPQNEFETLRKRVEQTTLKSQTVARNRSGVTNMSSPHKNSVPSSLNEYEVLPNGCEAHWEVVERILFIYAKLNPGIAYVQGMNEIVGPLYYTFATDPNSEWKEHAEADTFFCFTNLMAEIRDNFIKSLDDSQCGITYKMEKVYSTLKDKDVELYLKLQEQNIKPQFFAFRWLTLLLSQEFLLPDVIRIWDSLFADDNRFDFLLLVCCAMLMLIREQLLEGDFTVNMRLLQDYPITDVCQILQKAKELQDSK
Chain of UniProt Q9Y2S2 (Q9Y2S2 whole entry): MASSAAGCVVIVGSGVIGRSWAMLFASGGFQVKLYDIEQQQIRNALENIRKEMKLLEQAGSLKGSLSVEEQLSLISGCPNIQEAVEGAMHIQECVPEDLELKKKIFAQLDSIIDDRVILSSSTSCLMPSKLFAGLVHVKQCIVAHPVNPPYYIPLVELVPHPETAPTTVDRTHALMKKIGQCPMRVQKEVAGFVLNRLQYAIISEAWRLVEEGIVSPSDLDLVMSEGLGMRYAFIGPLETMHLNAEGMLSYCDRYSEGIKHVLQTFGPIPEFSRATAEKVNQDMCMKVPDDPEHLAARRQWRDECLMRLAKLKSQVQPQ
Chain of UniProt Q9BW83 (Q9BW83 whole entry): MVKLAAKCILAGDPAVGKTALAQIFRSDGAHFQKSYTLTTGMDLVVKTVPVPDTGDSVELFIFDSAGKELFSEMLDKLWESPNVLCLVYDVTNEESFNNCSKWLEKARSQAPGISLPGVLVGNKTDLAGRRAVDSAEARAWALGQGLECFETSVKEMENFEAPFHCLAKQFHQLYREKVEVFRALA
Chain of UniProt Q9BVI0 (Q9BVI0 whole entry, one chain of several): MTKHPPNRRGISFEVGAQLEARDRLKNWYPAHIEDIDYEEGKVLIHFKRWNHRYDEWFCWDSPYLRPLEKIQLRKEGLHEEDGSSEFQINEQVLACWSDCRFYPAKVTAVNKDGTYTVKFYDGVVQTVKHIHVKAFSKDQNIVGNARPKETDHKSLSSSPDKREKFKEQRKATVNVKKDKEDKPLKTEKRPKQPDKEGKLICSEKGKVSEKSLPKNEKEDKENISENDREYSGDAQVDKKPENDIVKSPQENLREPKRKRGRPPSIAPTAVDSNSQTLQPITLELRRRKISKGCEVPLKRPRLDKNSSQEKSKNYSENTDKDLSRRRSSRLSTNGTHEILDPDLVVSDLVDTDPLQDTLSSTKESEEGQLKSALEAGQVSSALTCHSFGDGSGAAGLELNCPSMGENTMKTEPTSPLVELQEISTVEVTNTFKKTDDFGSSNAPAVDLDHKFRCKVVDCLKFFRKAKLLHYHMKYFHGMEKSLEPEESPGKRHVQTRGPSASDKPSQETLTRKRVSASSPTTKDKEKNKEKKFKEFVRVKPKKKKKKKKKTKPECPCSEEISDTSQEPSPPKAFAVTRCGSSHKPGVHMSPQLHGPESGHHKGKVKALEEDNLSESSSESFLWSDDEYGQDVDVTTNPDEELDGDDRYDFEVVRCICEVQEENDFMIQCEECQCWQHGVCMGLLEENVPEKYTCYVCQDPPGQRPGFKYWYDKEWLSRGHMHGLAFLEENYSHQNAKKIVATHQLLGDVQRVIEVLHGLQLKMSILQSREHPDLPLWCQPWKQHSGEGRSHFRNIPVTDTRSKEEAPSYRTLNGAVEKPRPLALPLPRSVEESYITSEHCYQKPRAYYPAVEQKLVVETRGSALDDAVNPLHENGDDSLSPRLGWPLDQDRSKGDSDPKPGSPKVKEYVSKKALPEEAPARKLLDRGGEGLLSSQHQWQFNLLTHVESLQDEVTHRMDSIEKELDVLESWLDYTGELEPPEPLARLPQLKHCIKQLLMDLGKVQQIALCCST
Chain of UniProt Q9UQN3 (Q9UQN3 whole entry): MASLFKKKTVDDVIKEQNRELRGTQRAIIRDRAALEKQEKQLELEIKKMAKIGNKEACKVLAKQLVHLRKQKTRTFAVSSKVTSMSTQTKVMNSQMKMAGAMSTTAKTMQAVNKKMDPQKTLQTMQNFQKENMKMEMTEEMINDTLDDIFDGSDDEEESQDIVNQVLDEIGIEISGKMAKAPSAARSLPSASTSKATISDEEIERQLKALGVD
Chain of UniProt Q9UBV8 (Q9UBV8 whole entry): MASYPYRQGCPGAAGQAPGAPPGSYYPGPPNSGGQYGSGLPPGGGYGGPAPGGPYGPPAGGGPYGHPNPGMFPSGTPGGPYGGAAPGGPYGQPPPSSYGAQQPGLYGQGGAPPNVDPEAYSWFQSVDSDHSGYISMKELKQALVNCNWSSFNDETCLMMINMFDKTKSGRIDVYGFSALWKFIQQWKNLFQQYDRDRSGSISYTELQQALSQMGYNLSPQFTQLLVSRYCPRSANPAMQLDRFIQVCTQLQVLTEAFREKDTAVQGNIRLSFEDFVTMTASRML

Target	NP40-soluble protein abundance (concentration: 0.1mM)	NP40-soluble protein abundance (concentration: 0.5mM)	NP40-soluble protein abundance (concentration: 1mM)	NP40-soluble protein abundance (concentration: 2mM)	NP40-soluble protein abundance (concentration: 4mM)	NP40-soluble protein abundance (concentration: 6mM)	NP40-soluble protein abundance (concentration: 8mM)	NP40-soluble protein abundance (concentration: 10mM)
PEF1 (UniProt Q9UBV8)	0.946 ± 0.077	0.888 ± 0.036	0.995 ± 0.1	0.994 ± 0.043	1.03 ± 0.076	0.993 ± 0.063	0.891 ± 0.084	1.02 ± 0.14
UniProt Q9Y3D9|J3QLR8	1.01 ± 0.17	1.01 ± 0.19	1.61 ± 0.35	1.69 ± 0.093	1.771 ± 0.00083	1.61 ± 0.061	1.49 ± 0.28	1.73 ± 0.19
DNAJB11 (UniProt Q9UBS4)	1.01 ± 0.027	1.02 ± 0.048	1.03 ± 0.059	1 ± 0.048	1.01 ± 0.051	1.02 ± 0.046	1.005 ± 0.0044	0.982 ± 0.029
UniProt Q9BW83|Q9BW83-2	0.972 ± 0.019	1.05 ± 0.059	0.971 ± 0.02	0.958 ± 0.013	0.911 ± 0.036	0.95 ± 0.018	0.916 ± 0.016	0.944 ± 0.0068
UniProt Q9Y3D0	0.836 ± 0.067	0.869 ± 0.033	1.02 ± 0.042	1.04 ± 0.049	0.987 ± 0.043	1.04 ± 0.013	1.04 ± 0.089	1.09 ± 0.17
UniProt Q9NVX0|Q9NVX0-2|Q9NVX0-3	0.873 ± 0.21	0.823 ± 0.036	1.02 ± 0.079	1.05 ± 0.083	1.01 ± 0.12	0.996 ± 0.14	0.963 ± 0.022	1.02 ± 0.17
JARID2 (UniProt Q92833)	0.971 ± 0.078	1.07 ± 0.11	1.09 ± 0.088	1.08 ± 0.087	1.05 ± 0.04	1.05 ± 0.088	1.18 ± 0.04	1.15 ± 0.026
SF3B5 (UniProt Q9BWJ5)	1.1 ± 0.16	1.11 ± 0.16	1.17 ± 0.23	1.27 ± 0.2	1.25 ± 0.21	1.33 ± 0.15	1.31 ± 0.19	1.38 ± 0.22
UniProt Q9NR28|Q9NR28-2	0.964 ± 0.011	0.957 ± 0.055	0.972 ± 0.041	0.963 ± 0.075	0.976 ± 0.059	0.96 ± 0.068	0.94 ± 0.033	1.01 ± 0.035
UniProt Q96JM7|Q96JM7-2	1.13 ± 0.15	1.14 ± 0.016	1.08 ± 0.16	1.13 ± 0.078	1.1 ± 0.2	1.23 ± 0.031	1.11 ± 0.056	1.15 ± 0.073
ULBP2 (UniProt Q9BZM5)	0.893 ± 0.085	0.86 ± 0.1	0.918 ± 0.073	0.884 ± 0.1	0.907 ± 0.098	0.89 ± 0.043	0.916 ± 0.1	0.925 ± 0.088
SEC63 (UniProt Q9UGP8)	0.964 ± 0.023	0.977 ± 0.022	0.935 ± 0.045	0.926 ± 0.036	0.913 ± 0.073	0.927 ± 0.026	0.93 ± 0.022	0.897 ± 0.03
RAB21 (UniProt Q9UL25)	0.998 ± 0.058	0.967 ± 0.036	0.87 ± 0.016	0.862 ± 0.011	0.837 ± 0.029	0.84 ± 0.039	0.812 ± 0.048	0.813 ± 0.093
UniProt Q9Y2S2|Q9Y2S2-2	1.09 ± 0.12	0.991 ± 0.11	0.974 ± 0.12	0.971 ± 0.11	0.948 ± 0.12	0.922 ± 0.13	0.946 ± 0.15	0.912 ± 0.18
UniProt Q9UG63|Q9UG63-2	1.1 ± 0.076	1.11 ± 0.014	1.07 ± 0.072	1.35 ± 0.072	1.83 ± 0.061	2.15 ± 0.12	2.39 ± 0.11	2.744 ± 0.018
OCIAD1 (UniProt Q9NX40)	0.922 ± 0.025	0.9 ± 0.044	1.01 ± 0.016	0.982 ± 0.058	0.971 ± 0.072	0.956 ± 0.053	0.956 ± 0.034	0.974 ± 0.037
NUDC (UniProt Q9Y266)	0.924 ± 0.044	0.938 ± 0.06	0.931 ± 0.058	0.88 ± 0.077	0.852 ± 0.063	0.893 ± 0.076	0.885 ± 0.056	0.872 ± 0.069
UniProt Q92900|Q92900-2	1.01 ± 0.025	1.01 ± 0.04	0.936 ± 0.034	0.971 ± 0.065	0.957 ± 0.049	0.937 ± 0.057	0.898 ± 0.035	0.884 ± 0.011
UniProt Q9Y2C4|Q9Y2C4-3|Q9Y2C4-4	1.2 ± 0.083	1.12 ± 0.049	1.11 ± 0.083	1.14 ± 0.088	1.08 ± 0.033	1.07 ± 0.081	1.01 ± 0.034	1.03 ± 0.044
FN3KRP (UniProt Q9HA64)	0.9717 ± 0.0097	0.991 ± 0.014	0.927 ± 0.032	0.913 ± 0.061	0.905 ± 0.042	0.884 ± 0.031	0.89 ± 0.047	0.868 ± 0.051
UniProt Q9Y3U8|J3QSB5	0.976 ± 0.084	0.987 ± 0.01	1.04 ± 0.075	0.994 ± 0.14	0.921 ± 0.12	0.855 ± 0.09	0.514 ± 0.13	0.919 ± 0.16
NCOA5 (UniProt Q9HCD5)	1.03 ± 0.053	1 ± 0.028	1.084 ± 0.0085	1.22 ± 0.043	1.58 ± 0.053	1.81 ± 0.059	2.15 ± 0.18	2.4 ± 0.19
UniProt Q9H3N1	0.957 ± 0.055	0.947 ± 0.043	0.935 ± 0.04	0.871 ± 0.062	0.858 ± 0.071	0.878 ± 0.091	0.885 ± 0.053	0.859 ± 0.065
UniProt Q92804|Q92804-2	0.976 ± 0.03	1.048 ± 0.0095	1.18 ± 0.09	1.35 ± 0.14	1.56 ± 0.22	1.73 ± 0.28	2.08 ± 0.35	2.59 ± 0.54
CCDC134 (UniProt Q9H6E4)	0.934 ± 0.071	0.893 ± 0.1	0.944 ± 0.089	0.911 ± 0.087	0.905 ± 0.077	0.881 ± 0.084	0.869 ± 0.1	0.86 ± 0.091
UniProt Q96FJ2	0.875 ± 0.063	0.83 ± 0.033	1.07 ± 0.12	1.06 ± 0.081	1.18 ± 0.1	1.03 ± 0.11	1.05 ± 0.087	1.18 ± 0.17
UniProt Q9BVI0|A0A0A0MT13|Q5JWZ0|Q5JXL1	1.11 ± 0.068	1.07 ± 0.12	1.19 ± 0.078	1.27 ± 0.057	1.52 ± 0.056	1.553 ± 0.012	1.77 ± 0.08	1.71 ± 0.071
TBC1D13 (UniProt Q9NVG8)	0.962 ± 0.036	0.985 ± 0.048	0.927 ± 0.046	0.896 ± 0.047	0.857 ± 0.071	0.866 ± 0.066	0.847 ± 0.1	0.822 ± 0.089
CHMP2B (UniProt Q9UQN3)	0.905 ± 0.051	0.909 ± 0.092	0.989 ± 0.079	0.931 ± 0.15	0.938 ± 0.12	0.967 ± 0.14	0.953 ± 0.085	0.932 ± 0.11
